# Screens: PubChem BioAssay, National Center for Advancing Translational Sciences (NCATS)
# TGFb SMAD3 inh = blocks TGF-b signaling; HepG2 CAGA-GFP TGF-b/SMAD3 reporter, GFP fluorescence, 18 h; TGF-beta stimulated, 500 pg/mL final; Potency, µM (series often up to 46.1 µM), without a hit: top-dose activity, negative = inhibition, most hits filed as inhibitors; hit rate 1.2% among 410,000; also: % is scaled to controls: 0 for no effect and ±100 for the full control effect; nearly all actives have a fitted effect of over 65% in size
#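 HEPG2 CAGA-GFP reporter cells (1000/well, DMEM with 1% FBS) received compounds, then recombinant TGF-beta at 500 pg/mL final for 18 hours at 37 degrees C. Per-cell GFP summed per well was normalised to unstimulated and stimulated DMSO controls before curve fitting.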
# Nrf2 block = Nrf2 pathway inhibition; hit rate 2.1% among 360,000; Potency, µM (highest dose often 46 µM), inactives show at the top dose activity change, negative = inhibition, hits mostly inhibitors; A549 ARE-Fluc reporter, luciferase luminescence, 18-24 h; also: % is scaled to controls: 0 for no effect and ±100 for the full control effect; nearly all actives have a fitted effect of over 60% in size
#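 Concentration-response testing used A549 ARE_Fluc cells at 5000 cells/well. Following an 18-24 h compound incubation, viability was read by fluorescence (Ex 405/Em 525) and luciferase output by luminescence.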
# Nrf2 activator = Nrf2 pathway activation; AID 624171; AREc32 ARE-luciferase reporter (MCF7-derived line), luminescence, 24 h; Potency, µM (highest dose often 46.1 µM), inactives show at the highest dose activation, usual class: activators; hit rate 0.31% among 410,000; also: % of control where 0% means no effect; nearly all actives have a fitted effect of over 65% in size
#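 AREc32_Fluc, 1000 cells/well, OPTI-MEM + 5% FBS, o/n 37 deg C 5% CO2; 23 nL cpd by pin tool, 24 hr; Steady-Glo 30 min RT, luminescence.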
# HepG2 tox = kills HepG2 cells in TGF-b inhibitor counter-screen; HepG2 CAGA-GFP viability, ATP luminescence, 18 h; Potency, µM (titrated, usually from 46.1 µM), without a hit: top-dose activity change, negative = cytotoxicity, usual class: cytotoxic; hit rate 0.76% among 410,000
#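 HepG2 CAGA-GFP cells (1000/well, DMEM with 1% FBS) received compound, then TGF-beta at 500 pg/mL final, and were incubated 18 hours at 37 degrees C. Viability was read by CellTiter-Glo luminescence. Media-only wells were set as complete cell-killing and DMSO as no toxicity.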
# A549 tox = A549 cytotoxicity, counter-screen for Nrf2 inhibitors. A549 ARE-Fluc cells, CellTiter-Fluor viability, 18-24 h. Potency, µM (titrated, usually from 46 µM), for the others: at the top dose activity change, negative = cytotoxicity, usual class: inhibitors. hit rate 0.16% among 390,000. AID 504648; also: % is scaled to controls: 0 for no effect and ±100 for the full control effect
#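 Cytotoxicity counterscreen: CellTiter-Fluor fluorescence was measured in A549 ARE_Fluc cells after 18-24 h of compound exposure in a concentration series. The subsequent BugLite luminescent read reports ARE-luciferase activity.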
# * hit, by the source's call; ? = inconclusive; nt = no result given; [ ] = dose if it differs, or a comment. This is a sample that favours compounds with a hit; in the whole collection about 3.6% have one here. Calls follow the shape of the dose curve; as a rule, active = well fitted curve in the direction sought with a large enough effect; inconclusive = small, poorly fitted or top-dose-only effect, or another doubt; inactive = no such curve, though single readings can be large; an effect the other way counts as inactive or inconclusive. Potency is read from the fitted curve at half-maximal effect.
SMILES,TGFb SMAD3 inh,Nrf2 block,Nrf2 activator,HepG2 tox,A549 tox
CCOc1ccc(CNC(=O)C2CCCN(S(=O)(=O)N(C)c3ccc(F)cc3)C2)cc1OC (configuration not stated),?,?,1.0%,-19.9%,-12.9%
O=C(CSCc1cccc(Br)c1)N=Nc1c(O)[nH]c2ccccc12,-3.6%,-15.7%,2.7%,-37.3%,-1.6%
COc1ncnc2c1sc1nc(-c3ccccc3)c3c(c12)CCCC3,5.3%,2.3%,-0.4%,-0.4%,3.3%
CN(C)CCCNC(=O)C[C@H]1C[C@H](C(=O)N2CCCCC2)[C@@]2(C)c3[nH]c4cc(-c5ccco5)ccc4c3CCN2C1=O,?,?,-4.1%,-85.8%,2.8%
CCCCOCCCNC(=S)Nc1ccc(S(=O)(=O)N2CCOCC2)cc1,?,-27.4%,2.4%,-6.3%,2.6%
N/C(=N\OC(=O)c1ccc(Br)cc1)c1ccccc1,-5.4%,nt,8.91µM*,-10.6%,2.8%
CC1=C(C#N)C(c2ccccc2)C2=C(N1)c1ccccc1C2=O (configuration not stated),-1.9%,23.1µM*,-0.3%,-7.0%,?
S=C1SCN(Cc2cccs2)CN1Cc1cccs1,12.6µM*,nt,?,-84.9%,nt
NNc1nc(-c2ccccc2)nc2sc3c(c12)CCCC3,-17.8%,?,1.41µM*,0.1%,8.3%
Cc1nn(C)c(Cl)c1NC(=O)OCc1ccc(Cl)cc1Cl,?,16.4µM*,-0.1%,-11.3%,0.6%
CCOC(=O)C(=CNc1cccnc1Oc1ccc(C)c2c1CCC2)C(=O)OCC,0.1%,18.4µM*,-0.3%,24.2%,-19.0%
CCc1ccc(/C(C)=N/NC(=O)c2ccccn2)cc1,4.6%,16.2%,3.8%,-4.9%,1.6%
COc1ccc(CCNC(=O)c2cc3sc(Cl)cc3n2C)cc1OC,3.9%,25.9µM*,2.4%,-14.0%,-2.6%
O=C(COc1cccnc1[N+](=O)[O-])Nc1cccc2ccccc12,-2.2%,-11.2%,5.62µM*,2.0%,-4.3%
CC(=O)c1ccc(S(=O)(=O)N2CCN(C(C)=O)CC2)cc1,0.0%,-1.6%,-0.2%,1.3%,-0.2%
O=C(CC1N=C2c3ccccc3N=C(SCC(=O)Nc3ccccc3F)N2C1=O)NCc1cccs1 (configuration not stated),-28.4%,-4.1%,4.3%,-38.4%,-6.8%
CC(=O)c1c(C)oc2c1C(=O)c1ccccc1C2=O,7.94µM*,3.8%,0.4%,-92.0%,0.9%
O=C(CSc1nnc(-c2ccccn2)n1-c1ccc(Cl)cc1)Nc1ccc2c(c1)OCO2,9.8%,-23.6%,-0.7%,4.7%,-21.1%
Cc1ccc(-c2csc(NC(=O)c3ccc(Br)cc3)c2C(=O)O)cc1,9.9%,?,0.0%,18.6%,-8.3%
CCn1ncc(/C=C/C(=O)Nc2c(C)nn(CC)c2C)c1C,-12.3%,2.6%,-0.2%,-3.3%,-1.0%
Cc1ccc(-c2ccc(S(=O)(=O)Nc3cccnc3)cc2)cc1,-18.5%,11.6µM*,3.0%,-14.8%,0.1%
CCSc1nnc(NC(=O)C2CCN(S(=O)(=O)c3ccccc3C(F)(F)F)CC2)s1,-34.6%,23.1µM*,-0.3%,-38.6%,-1.8%
CCn1c(=O)c(C(=O)NNS(=O)(=O)c2ccc(C)cc2)c(O)c2ccccc21,-8.4%,14.6µM*,3.1%,-18.2%,-28.2%
FC(F)(F)c1cc(CCN2C(=S)NC[C@@H]2Cc2ccccc2)cc(C(F)(F)F)c1,?,-3.2%,-0.4%,-71.5%,-1.5%
Cc1ccc(C(=O)Nc2ccc(C)c(S(=O)(=O)Nc3ccccc3Cl)c2)s1,?,?,3.3%,-13.6%,1.4%
SMILES,TGFb SMAD3 inh,Nrf2 block,Nrf2 activator,HepG2 tox,A549 tox
COc1ccc([N+](=O)[O-])c(OC)c1C(=O)NC(=O)Nc1c(C)cccc1C,-13.7%,-7.7%,0.1%,-2.8%,-0.9%
C[n+]1ccccc1/C=C1\Sc2ccccc2N1CCO,?,16.4µM*,4.2%,-28.8%,-19.8%
Cn1c(=O)c2c(ncn2CC(=O)OCC(=O)NNC(=O)c2ccc(Cl)cc2)n(C)c1=O,-24.0%,2.3%,2.7%,1.8%,-3.5%
CC(C)Cn1c(N)c(C(=O)COC(=O)c2ccccc2Cl)c(=O)n(C)c1=O,-14.9%,-9.2%,-0.5%,0.1%,2.8%
Cc1cccc(COC[C@H](Cc2ccccc2)N2CCN(C(=O)c3cccc(Cl)c3)CCC2=O)c1,nt,nt,4.4%,nt,nt
CCOC(=O)NC(Nc1ccc(OC)cc1)(C(F)(F)F)C(F)(F)F,?,17.8%,1.4%,-12.5%,-8.3%
CCCCOCC(O)CN1CCN(C(C)=O)CC1 (configuration not stated),-7.6%,10.5%,-0.3%,0.2%,?
Cc1ccc2nc(SCC(=O)N3CCC(C)CC3)nc(=O)n2c1,9.6%,-1.3%,0.0%,6.0%,0.2%
C=Cc1ccc(Cn2c(C(=O)O)c(CNCc3cccs3)c3ccc(C)cc32)cc1,?,-27.1%,0.1%,12.6µM*,14.6µM*
COc1ccc(C)cc1Nc1nc(N)c2ccccc2n1,0.9%,11.1%,0.0%[9.22 µM],-17.1%,4.6%
CCCCN1CC(c2nc3ccccc3n2CCCCOc2ccccc2C)CC1=O (configuration not stated),?,15.1%,-2.9%,17.8µM*,7.9%
CCOc1ccc(CNC(=O)CCn2c(=O)c3cccn3c3cccnc32)cc1,-14.6%,-1.7%,2.3%,1.8%,9.3%
O=C(COC(=O)c1ccc2c(c1)S(=O)(=O)c1ccccc1C2=O)NC1CC1,-2.3%,-4.5%,-0.7%,1.9%,4.7%
Oc1ccc(Nc2nc(-c3ccc(Cl)cc3)nc3ccccc23)cc1,?,-28.8%,-3.6%,14.1µM*,-5.2%
COC(CNC(=O)c1c[nH]c2ccc(S(=O)(=O)N3CCC4(CC3)OCCO4)cc2c1=O)OC,3.55µM*,7.2%,-0.1%,-4.3%,-4.3%
Cc1cc(S(=O)(=O)Nc2ccc3c(c2)n(C)c(=O)n3C)ccc1F,-0.6%,-9.9%,14.8%,-17.7%,-2.0%
C/C(=N\NC(=O)c1c[nH]c2ccccc12)c1ccccn1,17.6%,-18.4%,-0.2%,-24.7%,?
COC(=O)C1=C(C(=O)OC)[C@@H]2N(C)c3ccccc3[C@@]23C[C@@H](C(=O)OC)N(C(=O)c2cccs2)C3=N1,1.0%,3.7%,-0.2%,-33.5%,3.8%
COc1ccc2[nH]c3c(c2c1)CCN1C(=O)C(CC(=O)NCCC2=CCCCC2)C[C@H](C(=O)N2CCCCC2)[C@@]31CCc1ccccc1 (some centres not stated),-6.7%,18.4µM*,-0.4%,-26.9%,-25.2%
Cc1cccc(NC(=O)COc2ccc(-c3nn(C)c(=O)c4ccccc34)cc2)c1,?,23.1µM*,-2.7%,-3.0%,?
O=C(NCC(c1ccco1)N1CCc2ccccc21)C(=O)Nc1ccccc1F (configuration not stated),?,4.1%,-0.7%,-17.0%,-8.0%
CCOC(=O)C1=C(CSCC(=O)OC)NC(=O)NC1c1cc(C)ccc1C (configuration not stated),-22.5%,nt,-0.5%,-14.8%,12.1%
Cc1ccc(CN(C(=O)COc2ccc([N+](=O)[O-])cc2)c2ccccn2)cc1,-28.7%,6.1%,4.5%,-27.8%,0.8%
